The values below come from PubChem BioAssay (Tox21).

Each structure is given as a SMILES string. Values joined by “and” are separate entries in the source; they are usually repeats but may differ in a detail not shown here. Equal values may be shown once. Records with an inconclusive call do not appear. Entries that show only a call come without a potency. A structure can be active in one record and inactive in another. Active and inactive are the calls of the source. Calls come from the whole dose curve; as a rule, active = well fitted cell-killing curve with a large enough effect in the repeat runs; inconclusive = weak or mixed curves, or effect the other way; inactive = no such curve, though single readings can be large or run the other way.
Potency is the fitted concentration of half-maximal effect.

The nature of this assay: qHTS assay to identify small molecule agonists of the farnesoid-X-receptor (FXR) signaling pathway - cell viability counter screen (AID 743218). Note: nearly all actives have a fitted effect of over 45% in size. The conditions noted are these: FXR-bla HEK293T viability, CellTiter-Glo luminescence, 16 h; series mostly up to 62.6 µM. The source says: U.S. Tox21 Program National Center for Advancing Translational Sciences [NCATS] NIH Chemical Genomics Center [NCGC] U.S. Environmental Protection Agency [EPA] National Institutes of Environmental Health Sciences [NIEHS] National Toxicology Program [NTP] U.S. Food and Drug Administration [FDA] Tox21 Assay Overview: The farnesoid-X-receptor (FXR), a nuclear hormone receptor, is highly expressed in liver, intestine, kidney and adrenal cortex. Natural ligands of FXR are the bile acids (Cholic acid, Chenodeoxy cholic acid etc). FXR is an important regulator of diverse metabolic pathways, including the bile acid homeostasis, lipid and glucose metabolisms. FXR regulates the expression of target genes by binding either as a monomer or as a heterodimer with the retinoid X receptor (RXR). Numerous studies have reported that FXR exerts protective function during cholestasis, diabetes, liver regeneration, and cancer. To identify compounds that activate FXR signaling, GeneBLAzer FXR-UAS-bla HEK 293T cell line (Invitrogen, Carlsbad, CA) containing a beta-lactamase reporter gene under the control of a UAS response element was used to screen the Tox21 10K compound library. The cytotoxicity of the Tox21 compound library against the FXR-bla cell line was tested in parallel by measuring the cell viability using CellTiter-Glo assay in the same wells.
Tox21 Assay Protocol Summary: FXR-bla cells were dispensed at 5000 cells/5uL/well in 1536-well black wall/clear bottom plates using a Multidrop Combi (Thermo Fisher Scientific, Waltham, MA) dispenser. After the assay plates were incubated at 37 C and 5% CO2 for 5 h, 23 nL of compounds dissolved in DMSO, positive controls or DMSO only was transferred to the assay plate by a Pintool station (Kalypsys, San Diego, CA). The assay plates were incubated at 37C for 16 h. After 1 uL of LiveBLAzerTM B/G FRET substrate was added using a Bioraptr Flying Reagent Dispenser (FRD) workstation (Beckman Coulter, Indianapolis, IN), the plates were incubated at room temperature for 2 h, and fluorescence intensity was measured by an Envision plate reader (PerkinElmer, Shelton, CT). For cell viability readout that measures cytotoxicity, 4uL/well of CellTiter-Glo reagent was added into the assay plates using a Bioraptr FRD. After 30 min incubation at room temperature, the luminescence intensity in the plates was measured using a ViewLux plate reader (PerkinElmer).
For orientation: Quantitative high-throughput screening tests each substance at several concentrations.
Turning to `CNC(=O)c1cc(Oc2ccc(NC(=O)Nc3ccc(Cl)c(C(F)(F)F)c3)cc2)ccn1`, the Potency is 21.1 µM (active).

As to `CCN(CC)CCOC(=O)C1(C2CCCCC2)CCCCC1`, the Potency result was “inactive”.

As for `CCCC(CC)CCCCCCCN` (stereo not given), the Potency entry is “inactive”.

Turning to `CC(=O)Oc1ccc(C2(c3ccc(OC(C)=O)cc3)C(=O)Nc3ccccc32)cc1`, the Potency result is “inactive”.

As for `COC(=O)CC#N`, the Potency result is “inactive”.

With `C[C@@]12C(=O)OC(=O)[C@]1(C)C1CCC2O1`, the Potency is 11.9 µM (active).

For `Nc1ccc2cc3ccc(N)cc3nc2c1`, the Potency was 3.89 µM (active) and inactive.

On to `CCCCCCCCCC(=O)N(C)C`, for which the Potency result is “inactive”.

Turning to `CCCOc1sc(C(=O)N2CCC(c3cc(CN)ccc3F)CC2)c(C)c1Br`, the Potency was 25.2 µM (active).

For the molecule `COc1ccc2sc(C(=O)Nc3nnn[nH]3)c(OC(C)C)c2c1`, the Potency result was “inactive”.

Take `Cc1ccc2ccc3cccc4ccc1c2c34`: the Potency entry was “inactive”.

As to `CCCSS/C(CCO)=C(\C)N(C=O)Cc1cnc(C)nc1N`, the Potency entry was “inactive”.

As to `CC(NCCC(c1ccccc1)c1ccccc1)c1ccccc1` (stereo not given), the Potency was 23.7 µM (active).

As to `O=C1NC2CCCCN2C12CCN(CCCN1c3ccccc3CCc3ccc(Cl)cc31)CC2` (stereo not given), the Potency was 23.7 µM (active).

Regarding `C=CC(C)(CCC=C(C)C)OC(=O)/C=C/c1ccccc1` (stereo not given), the Potency entry is “inactive”.

For `CCCCCCCCCCCCN(CCO)CCO`, the Potency was 54.7 µM (active).

In the case of `CN(C)c1ccc(N=NS(=O)(=O)O)cc1`, the Potency entry was “inactive”.

On to `CCC1(c2cnc[nH]2)Cc2ccccc2C1`, for which the Potency result was “inactive”.

For the molecule `CC1=C(/C=C/C(C)=C/C=C/C(C)=C\C=O)C(C)(C)CCC1`, the Potency was 46.4 µM (active).

For the molecule `Cc1cccc(C)c1NC(=O)CN1CCN(CCCC(c2ccc(F)cc2)c2ccc(F)cc2)CC1`, the Potency is 26.6 µM (active).

For `Cc1c(C(=O)O)cccc1[N+](=O)[O-]`, the Potency entry was “inactive”.

As to `CC(CN(C)C)CN1c2ccccc2CCc2ccccc21` (stereo not given), the Potency is 8.41 µM (active).

Turning to `COc1cc(C(C)C)c2c(c1)S(=O)(=O)N(COc1cc(=O)n3cccc(OCCN4CCCCC4)c3n1)C2=O`, the Potency entry is “inactive”.

Take `C=C1C(C)(C)[C@@]2(Cl)C(Cl)[C@]1(Cl)C(Cl)(Cl)C2(Cl)Cl` (stereo not given in full): the Potency is 53.9 µM (active).

For the molecule `CCN(CC)CCNc1ccc(CO)c2sc3ccccc3c(=O)c12`, the Potency was 13.3 µM (active).

Consider `CCOC(=O)N1CCC(=C2c3ccc(Cl)cc3CCc3cccnc32)CC1`, for which the Potency was 21.9 µM (active).

For `CCOC(=O)COc1ccc(C)cc1`, the Potency result was “inactive”.

For the molecule `CC1(C)C(=O)N(Br)C(=O)N1Br`, the Potency entry was “inactive”.

For `CC(C)c1ccc(O)c(C(C)C)c1`, the Potency entry was “inactive”.

As to `Clc1ccc(C(Cn2ccnc2)OCc2ccsc2Cl)c(Cl)c1` (stereo not given), the Potency is 18.8 µM (active).

With `COc1cc(C=C2CCC/C(=C\c3ccc(O)c(OC)c3)C2=O)ccc1O`, the Potency was 21.1 µM (active).

With `CCOC(=O)C1=C(C)NC(C)=C(C(=O)OCC)C1c1ccccc1/C=C/C(=O)OC(C)(C)C`, the Potency is 23.7 µM (active).

`CNCC[C@H](Oc1cccc2ccccc12)c1cccs1`: the Potency was 6.68 µM (active).

As to `Cc1cc2c(C(C)C)c(O)c(O)c(C=O)c2c(O)c1-c1c(C)cc2c(C(C)C)c(O)c(O)c(C=O)c2c1O`, the Potency was 10.6 µM (active).

Take `COC(=O)CC(C)CCC=C(C)C` (stereo not given): the Potency entry was “inactive”.

As for `CN1[C@@H]2CC[C@H]1CC(OC(=O)C(CO)c1ccccc1)C2` (stereo not given in full), the Potency entry is “inactive”.

Turning to `CSc1ccc2c(c1)N(CCC1CCCCN1C)c1ccccc1S2` (stereo not given), the Potency is 21.8 µM (active) and 16.8 µM (active).

Consider `CCCCOc1ccc(C(=O)CCN2CCCCC2)cc1`, for which the Potency entry was “inactive”.

For the molecule `COC(=O)C1=C(C)NC(C)=C(C(=O)OCCCN2CCC(c3ccccc3)(c3ccccc3)CC2)C1c1cccc([N+](=O)[O-])c1` (stereo not given), the Potency is 11.9 µM (active).

Consider `C1CC(COCC2CO2)CCC1COCC1CO1` (stereo not given), for which the Potency result is “inactive”.
